Laboratory results reported in ChEMBL document CHEMBL3988442, “University of Dundee, Small-Polar-MMV Screening Library” (2021).
Hit rate of the full screen: of about 48,000 compounds, about 13,000 (27%) showed an effect of 50% or more. This is one part of the list.

Test system: Wolbachia pipientis
Assay: Anti-Wolbachia Cell-Based Screen
Format: functional
Parameters: scale not given: in the data most compounds retested in dose-response had high values
Conditions: 5 µM

Structure (SMILES) | Percent Effect
CCCOc1ccccc1CCCNc1ncnc2oc(C)nc12 | -6.613%
CC(NC(=O)Cc1cccs1)c1nnc2n1CCCCC2 (stereo unspecified) | -4.411%
Cc1nc2c(NC(CC(C)(C)C)c3cccnc3)ncnc2o1 (stereo unspecified) | -3.479%
N#Cc1c(N2CCN(CC3CCOC3)CC2)nc2ccccn12 (stereo unspecified) | -4.336%
COc1ccccc1S(=O)(=O)NCC(c1cccn1C)N(C)C (stereo unspecified) | 1.51%
CCN(CC)C(=O)[C@@H]1C[C@@H](n2cc(-c3cccc(OC)c3)nn2)CN1 | -2.078%
NC(=O)c1cccc2nc([C@H]3CCN(Cc4ccccn4)C3)[nH]c12 | -3.203%
CCOc1ccc(C(=O)N2CCCC(c3nccn3C)C2)cc1OCC (stereo unspecified) | 100.4%
CCCc1c(C(=O)N2CCN(c3cnccn3)CC2)cnn1C | 10.15%
Cc1cc(N2CCCC2c2nnc3n2CCCCC3)nc(C)n1 (stereo unspecified) | 112.6%
COc1ccnc(NC(=O)c2cscc2C)c1 | -3.049%
COCCOC(=O)N1CCn2nc(CN(C)Cc3nccs3)cc2C1 | 91.56%
CC[C@H](C)[C@H](N)C(=O)Nc1nc(-c2cnc(N(C)CCO)nc2)cs1 | 103.7%
c1ccc(-c2cnn3cc(CN4CCC5(CCO5)CC4)cnc23)cc1 | -14.3%
CCN1CC2(CC1=O)CN(Cc1cnn(C)c1)CCN(C(C)=O)C2.O=C(O)C(F)(F)F (stereo unspecified) | 1.894%
COc1ccc(N2CCN(C(=O)CCn3nccc3C)CC2(C)C)cc1 | -0.9656%
O=C(NCC(O)c1ccc(F)c(F)c1)c1cccnc1OCC(F)(F)F (stereo unspecified) | 8.161%
CC(C)c1cc(NCc2csc(N(C)C)n2)nc(N)n1 | -34.84%
Cc1ccc2nc(-c3cnc(N)nc3)c(C)c(C(=O)N(C)C)c2c1 | 2.177%
CC1(c2[nH]ncc2C(N)=O)CCN(S(=O)(=O)c2ccccc2)CC1 | 129%
O=C(c1ncoc1-c1ccco1)N(Cc1ccco1)CC1CCCO1 (stereo unspecified) | 1.49%
COCCOc1ccc(C(=O)N[C@@H]2CNCCC[C@H]2O)cc1 | -1.711%

Structure (SMILES) | Percent Effect
COCCN1CC(=O)N2CC[C@@H](O)C[C@H]2C1=O | 111.7%
Cl.NCC(=O)N1CCCC1c1nccnc1Nc1ncccn1 (stereo unspecified) | 117.8%
O=C(c1n[nH]c2c1CCC2)N1CCCC1c1nc(-c2ccccn2)no1 (stereo unspecified) | 14.67%
CCC(NCCn1cccn1)C(=O)Nc1cc(C)on1 (stereo unspecified) | -12.89%
CC(C)n1[nH]c(=O)c2c1NC(=O)CC2c1cccnc1 (stereo unspecified) | 10.81%
CC(C)c1nnc(CNC2CCCN(Cc3noc(C4CC4)n3)C2)o1 (stereo unspecified) | 144.7%
COC(=O)CN(C)C1CCc2ccccc21 (stereo unspecified) | -6.999%
COC(=O)CCN1CCC(C(=O)c2cc(F)ccc2F)CC1 | -15.76%
c1cnn(CC2CCCCN2c2ncnc3sccc23)c1 (stereo unspecified) | -1.869%
COc1ccc(CC(=O)N(C)Cc2nnc3ccccn23)cc1 | 2.883%
Cc1ccc(NC(=O)N2CCOC(C)C2)cc1Cl (stereo unspecified) | 8.105%
c1ncc2c(n1)CN(CC1CCCCO1)CC2 (stereo unspecified) | -13.48%
C[C@@H]1CN(C2CCN(c3ccccc3F)CC2)C[C@]1(C)O | -10.13%
Cc1csc2ncc(-c3ccnc(N4CCC[C@@H]4CO)n3)c(=O)n12 | 56.16%
CCN(Cc1nc2c(cnn2C)c(=O)[nH]1)c1cccc(Cl)c1 | -0.7695%
COc1ccc(C(C(=O)O)N(C)Cc2c(C)nn(C)c2C)c(C)c1 (stereo unspecified) | 108.6%
CCS(=O)(=O)N1CC[C@H]2O[C@H](c3nnc(C)o3)CC[C@H]21 | -2.674%
CC1=C[C@@H](CN2CCC(O)CC2)[C@H](C(C)C)C[C@H]1Cc1nnc(C)o1 | 4.973%
Cc1nc(CNC(C(=O)N2CCOCC2)C(C)C)oc1C (stereo unspecified) | -5.352%
CN(C)C(=O)N1CCn2nc(CNC(=O)CCC(F)(F)F)cc2C1 | -4.672%
CN1CCN(S(=O)(=O)c2ccc3c(c2)CN(C(=O)C(C)(C)C)CC3)CC1 | -9.365%
O=C(O)c1ccccc1-c1ccc(CN2CCCC(O)C2)cc1 (stereo unspecified) | 104.1%

Structure (SMILES) | Percent Effect
CC(NC(=O)c1cc2n(n1)CCCN(C)C2)c1cn2ccsc2n1 (stereo unspecified) | -3.947%
CC(C)CN1C(=O)C2(CCN(Cc3ccsc3)C2)c2ccccc21.O=C(O)C(F)(F)F (stereo unspecified) | 118.8%
CCn1cc(C(=O)NCC(C)(CC)N2CCOCC2)c2ccccc21 (stereo unspecified) | 6.626%
O=C(C1CCOCC1)N1CCO[C@H]2[C@@H](OCc3ccncc3)CC[C@@H]21 | -9.852%
CN(Cc1nc(C2CC2)no1)C(=O)C1COc2ccccc2C1 (stereo unspecified) | 29.53%
CCc1nccn1C1CCCN(C(=O)c2cncn2-c2ccccc2)C1 (stereo unspecified) | -5.728%
Cn1ncc2c(N3CCC(CCO)CC3)nc(C(C)(C)C)nc21 | -3.712%
CCCOCCCNc1nccc(-c2cn(C)nc2C)n1 | -3.491%
COCCNc1ccccc1CNC(=O)NCc1cnc(C)s1 | -0.4507%
COc1ccnc(CN(C)C(=O)CSc2nnc(N)s2)c1 | 0.9714%
O=C(O)C(F)(F)F.O=C([C@@H]1C[C@H]2[C@H](CCN2Cc2nccs2)O1)N1CCOCC1 | -8.158%
COc1ccccc1-c1noc(CN2CCCC2Cn2cccn2)n1 (stereo unspecified) | -4.509%
COc1ccc(OC)c(NC(=O)CSc2ccc3nncn3n2)c1 | 92.9%
O=C(c1ccsc1)N1CCc2c(nc(-c3ccncc3)[nH]c2=O)C1 | -0.2016%
CCCN1CCC(NC(=O)c2ccc(F)cc2I)CC1 | 3.516%
O=C(CS(=O)(=O)Cc1cc(Cl)c2c(c1)OCO2)N1CCCCCC1 | 135.5%
CC(NC(=O)CCc1cccs1)c1nnc2n1CCCCC2 (stereo unspecified) | 108.8%
O=S(=O)(Cc1ccccc1)NCc1ccco1 | 0.9463%
COCC1CN(Cc2ccccn2)Cc2cn(C)nc21.O=C(O)C(F)(F)F.O=C(O)C(F)(F)F.O=C(O)C(F)(F)F (stereo unspecified) | -7.522%
Cc1nc(C(C)C)sc1C(=O)NCCn1ccnc1 | 18.45%
O=C(NCc1ccc(F)cc1)NCC1(N2CCOCC2)CCSC1 (stereo unspecified) | -10.73%
Cc1cc(CC(C)Nc2ncnc3cccc(F)c23)[nH]n1 (stereo unspecified) | -16.45%
